# Rows were chosen to be rich in hits. Some 9% of all compounds tested hit in one or more screens of this group.
# G9a block: qHTS Assay for Inhibitors of Histone Lysine Methyltransferase G9a; Histone-lysine N-methyltransferase EHMT2 (Homo sapiens), Q96KQ7; G9a H3K9 monomethylation, AlphaScreen, 2 h; Potency, µM (titrated, usually from 102 µM), actives largely listed as inhibitors; 350,000 tested, 8.8% active; AID 504332, 2011; further: nearly all actives have a fitted effect of over 75% in size
#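 Using a bead-based AlphaScreen, monomethylated H3K9 product from 2 h room-temperature reactions (G9a 20 nM, peptide 500 nM, SAM 20 uM) was detected with 0.5 ug/mL rabbit anti-H3K9me1 antibody.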
# JMJD2A Tudor inh: qHTS Assay for Inhibitors of JMJD2A-Tudor Domain; Lysine-specific demethylase 4A (Homo sapiens), O75164; AlphaScreen JMJD2A-Tudor / H3K4me3 peptide binding; Potency, µM (series often up to 114 µM), actives largely listed as inhibitors; 390,000 tested, 4.4% active; further: nearly all actives have a fitted effect of over 50% in size
# HP1b binding inh: HTS for Inhibitors of HP1-beta Chromodomain Interactions with Methylated Histone Tails; AlphaScreen HP1-beta / biotin-H3K9me3 peptide binding; Potency, µM (titrated, usually from 114 µM), hits mostly inhibitors; 390,000 tested, 0.56% active; further: nearly all actives have a fitted effect of over 70% in size
#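 Compound inhibition of the preformed complex between 50 nM HP1-beta and 50 nM biotinylated H3K9me3 peptide was read by AlphaScreen. Buffer was PBS pH 7.4 with 0.01% Tween-20. Incubations ran 30 min at room temperature, with 10 ug/mL donor/acceptor beads.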
# BAZ2B block: qHTS Assay for Inhibitors of BAZ2B; Potency, µM (top dose mostly 114 µM), usual class: inhibitors; Bromodomain adjacent to zinc finger domain protein 2B (Homo sapiens), Q9UIF8; AlphaScreen BAZ2B-H3K14Ac peptide displacement; 360,000 tested, 4.4% active; AID 504333, 2011; further: nearly all actives have a fitted effect of over 60% in size
#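 BAZ2B 50 nM plus b-H3(5-23)K14Ac 50 nM, PBS pH 7.4/0.01% Tween-20, 30 min RT; compound added (max 110 uM), 30 min RT; streptavidin donor/Ni-chelate acceptor beads 10 ug/mL final, 20 min dark; AlphaScreen read.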
# ALOX12 inh: Primary qHTS assay for inhibitors of human arachidonate 12S-lipoxygenase (ALOX12): Round 2 | purified 12hLO, xylenol orange hydroperoxide absorbance | Potency, µM (highest dose often 108 µM), usual class: inhibitors | 580,000 tested, 1.1% active | Polyunsaturated fatty acid lipoxygenase ALOX12 (Homo sapiens), P18054 | AID 1671190, 2021
#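 Purified human 12hLO at 150 nM in 25 mM Hepes, 0.01% Triton X-100, pH 7.0, preincubated 15 min at room temperature with compound. Reaction started with 40 uM arachidonic acid, 30 min at room temperature. Hydroperoxide measured by Fe-xylenol orange, 573/405 nm absorbance ratio.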
# PLK1 PBD block: qHTS for Inhibitors of PLK1-PDB (polo-like kinase 1 - polo-box domain): Primary Screen. Plk1 PBD binding of FITC phosphopeptide, fluorescence polarization. Potency, µM, hits mostly inhibitors. Serine/threonine-protein kinase PLK1 (Homo sapiens), P53350. AID 720504, 2013. 360,000 tested, 2.8% active; further: series mostly up to about 57 µM; nearly all actives have a fitted effect of over 65% in size
# A number is an active result; – = inactive; ? = inconclusive; · = not tested or not shown; [ ] = another dose, or the depositor's remark. The call rests on the fitted dose curve; in most records, active means well fitted curve in the direction sought with a large enough effect; inconclusive means small, poorly fitted or top-dose-only effect, or another doubt; inactive means no such curve, though single readings can be large; an effect the other way counts as inactive or inconclusive.
SMILES,G9a block,JMJD2A Tudor inh,HP1b binding inh,BAZ2B block,ALOX12 inh,PLK1 PBD block
Cc1ccc(-c2nc3ccccc3nc2NN)cc1,35µM,–,–,–,?,–
Cc1c(CCl)cc(C(=O)O)cc1CCl,·,·,·,·,5.6µM,·
CCOC(=O)c1ccccc1NC(=O)N1CCn2c(C)ccc2C1CC (stereo not given),22µM,–,–,–,–,–
COC(=O)c1cc(-c2ccccc2)c2c(=O)n(C)c(=O)n(C)c2n1,·,·,·,–,·,·
OCCNCCSc1ccc(Cl)cc1,50µM,22µM,–,56µM,?,–
CC1Cc2cc(/C(O)=C3/C(=O)C(=O)N(Cc4cccnc4)C3c3cccc(O)c3)ccc2O1 (stereo not given),?,–,–,–,–,–
COCCOC(=O)c1[nH]c2c(c1C)C(=O)CC(c1ccc(F)cc1)C2 (stereo not given),–,–,–,–,–,–
Cc1ccc(C)c(-n2c(C)nc3c(cnn3-c3ccc(F)cc3)c2=O)c1,·,·,·,·,–,·
CC(C)n1c(SCCCc2ccccc2)nc2c1c(=O)[nH]c(=O)n2C,35µM,–,–,–,?,9.5µM
C#CCN(C[C@@H]1[C@@H](OC(=O)NCc2ccco2)[C@@H](OC(=O)NCc2ccco2)CN(C(=O)OC(C)C)N1C(=O)OC(C)C)S(=O)(=O)c1ccc(C)cc1,·,·,·,·,–,?
COc1ccccc1NC(=O)CSc1ccc(-c2sc(C)nc2C)nn1,–,–,–,–,–,·
COCCCNCCCCSc1ccc(Cl)cc1,3.5µM,10µM,?,?,?,–
CCCCCCCCCCCCN1[C@@H](CC(=O)O)c2cc(C(F)(F)F)ccc2S1(=O)=O,·,?,–,·,?,34µM
CC1Cc2cc(/C(O)=C3/C(=O)C(=O)N(CC4CCCO4)C3c3ccco3)ccc2O1 (stereo not given),?,–[11.4 µM],?,?,?,30µM
COc1cc(NC(=O)c2cc(-c3cccs3)on2)c(OC)cc1Cl,–,–,–,–,–,·
Cc1ccc(-c2csc(NC(=O)CSc3nc4ccccc4c(=O)n3CCCN(C)C)n2)cc1,40µM,45µM,?,?,?,–
O=C(N/N=C/c1cccc(OCc2ccccc2)c1)c1cccs1,–,–,–,–,–,–
S=C(Nc1ccc(Cl)cc1)c1nc2ccccc2[nH]1,–,?,?,45µM,–,–
O=c1[nH]c(=S)n(-c2ccc(Br)cc2)c2ncccc12,·,–,–,·,?,–
Cc1nc(N2CCN(S(=O)(=O)c3ccccc3)CC2)c2cc(-c3ccccc3)sc2n1,?,–,–,–,–,–
NC(=O)COC(=O)c1cc(-c2ccc(F)cc2)nc2ccccc12,·,·,·,·,–,·
Cc1ccc(-n2[nH]c3c4c(ccc3c2=O)C(=O)c2ccccc2C4=O)cc1,2.82µM,–,–,–,–,–
O=C(Cc1ccc(Cl)cc1)Nc1cccc(S(=O)(=O)Nc2ccccc2F)c1,–,–,–,–,–,–
CCn1c(=S)[nH]c2sc3c(c2c1=O)CCCC3,·,–,–,–,?,–
Cc1ccc(-c2nc3ccccc3nc2Cl)cc1,–,–,–,–,–,–
SMILES,G9a block,JMJD2A Tudor inh,HP1b binding inh,BAZ2B block,ALOX12 inh,PLK1 PBD block
CCCCCCCCN1[C@@H](CC(=O)O)c2cc(C(F)(F)F)ccc2S1(=O)=O,·,–,–,·,–,–
CCOCCCNC(=O)N1CCC2(CC1)CC(N(Cc1ccc(F)cc1)C1CC1)CCO2 (stereo not given),·,·,·,·,–,·
C=CCn1c(O)c(N=NC(=O)c2ccccc2NS(=O)(=O)c2cccs2)c2ccccc21,45µM,–,–,–,–,–
CCN(CC)CCNc1ncnc2c1sc1nc(N3CCOCC3)c3c(c12)CCCC3,35.5µM,?,–,–,–,–
Clc1ccc(C2=Nn3c(nnc3-c3cccnc3)SC2)s1,?,–,–,–,–,–
Fc1ccc(COc2ccc(Br)cc2CNCc2ccncc2)cc1,50µM,?,–,50µM,?,–
